Here are results for nine compounds from PubChem BioAssay.

In this experiment the target is Focal adhesion kinase 1 (Homo sapiens) (UniProt Q05397). The experiment is described as follows: PTK2 protein binding on printed compound slides – biochemical, small-molecule microarray, 635/667 nm fluorescence, BSA, DTT, primary screen (AID 1130).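 Note: composite of spot emission at 667 nm and signal to noise over triplicate slides.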 Particulars: 635 nm fluorescence, higher = more signal.
Chain of Focal adhesion kinase 1 (Homo sapiens) (Q05397 whole entry, looked up): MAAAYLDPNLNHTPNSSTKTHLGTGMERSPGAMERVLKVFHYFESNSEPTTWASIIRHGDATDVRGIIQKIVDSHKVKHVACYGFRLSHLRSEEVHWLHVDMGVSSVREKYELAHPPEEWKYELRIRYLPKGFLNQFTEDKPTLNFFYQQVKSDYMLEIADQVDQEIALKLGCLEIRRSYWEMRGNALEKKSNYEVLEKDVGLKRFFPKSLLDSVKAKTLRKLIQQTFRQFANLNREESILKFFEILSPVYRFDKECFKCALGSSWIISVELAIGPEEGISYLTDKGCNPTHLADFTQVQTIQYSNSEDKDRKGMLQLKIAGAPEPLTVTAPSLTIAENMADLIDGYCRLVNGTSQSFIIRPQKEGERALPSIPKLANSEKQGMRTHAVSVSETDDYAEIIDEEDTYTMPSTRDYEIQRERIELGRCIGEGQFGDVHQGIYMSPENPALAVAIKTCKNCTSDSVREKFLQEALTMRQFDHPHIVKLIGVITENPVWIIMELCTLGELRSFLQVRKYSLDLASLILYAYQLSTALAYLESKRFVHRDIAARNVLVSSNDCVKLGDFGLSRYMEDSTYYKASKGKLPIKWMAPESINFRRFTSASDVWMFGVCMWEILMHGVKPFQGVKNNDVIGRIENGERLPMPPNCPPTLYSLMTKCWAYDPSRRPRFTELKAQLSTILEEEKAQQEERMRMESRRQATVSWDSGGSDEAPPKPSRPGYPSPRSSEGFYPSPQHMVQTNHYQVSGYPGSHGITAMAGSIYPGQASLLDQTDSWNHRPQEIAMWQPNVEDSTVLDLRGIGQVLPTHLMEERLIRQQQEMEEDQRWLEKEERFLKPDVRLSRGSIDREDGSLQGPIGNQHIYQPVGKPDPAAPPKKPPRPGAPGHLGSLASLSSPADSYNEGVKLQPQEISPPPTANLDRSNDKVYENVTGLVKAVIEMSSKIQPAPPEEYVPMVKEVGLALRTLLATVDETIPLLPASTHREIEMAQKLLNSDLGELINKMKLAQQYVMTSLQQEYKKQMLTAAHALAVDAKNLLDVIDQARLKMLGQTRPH
As for `CN(C)C(=O)[C@@]1(Cc2ccccc2)COC(c2ccc(OCCCO)cc2)=N1`, the composite z-score is 0.292.
Compound `CO[C@H]1O[C@H](CO)[C@@H](OC(=O)CCc2ccccc2)[C@H](OC(=O)c2cc3ccccc3[nH]2)[C@H]1OC(=O)c1cc2ccccc2[nH]1` had a composite z-score of 0.332.
Next, `CN1C(=O)C2C=CC(C(O)c3cc(C(F)(F)F)cc(C(F)(F)F)c3)N(Nc3ccccc3)C2C1=O` (centres undefined): 0.99.
The figure for `COCCOC(=O)N1C(=O)[C@@]2(c3cc(C#CCCO)ccc31)[C@H](C(N)=O)[C@H]1C(=O)O[C@H](c3ccccc3)[C@H](c3ccccc3)N1[C@@H]2c1ccc(OCCO)cc1` is 0.663.
The figure for `COCCOC(=O)N1C(=O)[C@@]2(c3cc(C#Cc4ccc(OC)cc4)ccc31)[C@H](C(=O)NC[C@H](O)c1ccccc1)[C@H]1C(=O)O[C@H](c3ccccc3)[C@H](c3ccccc3)N1[C@@H]2c1ccc(OCCO)cc1` is -0.103; for `COCCOC(=O)N1C(=O)[C@@]2(c3cc(C#CCNC(N)=O)ccc31)[C@H](c1ccc(OCCO)cc1)N1[C@H](c3ccccc3)[C@H](c3ccccc3)OC(=O)[C@H]1[C@@H]2C(N)=O` it is 0.31.
Compound `CC(=O)NCCCC[C@@H]1NC(=O)[C@H]2C[C@@H](C(=O)NCCCCCNC(=O)CS)[C@@H](c3cccc(OCCO)c3)N2C1=O` showed a composite z-score of 0.598.
The compound `O=C1O[C@H](c2ccccc2)[C@H](c2ccccc2)N2[C@H]1[C@@H](C(=O)N1CCCCCCC1)[C@]1(C(=O)Nc3ccc(C#CC4(O)CCCCCC4)cc31)[C@H]2c1ccccc1OCCO` displayed a composite z-score of 3.94.
Next, `COCCCNC(=O)[C@@]1(c2ccc([N+](=O)[O-])cc2)CC(=O)N(CC23CC4CC(CC(C4)C2)C3)[C@@H]1c1ccc(CO)cc1I`: 0.0865.
